The values that follow come from PubChem BioAssay (NCATS).

Inconclusive results are not listed. The source made the active and inactive calls. Unless noted, calls come from the whole dose curve; as a rule, active = well fitted activation curve with a large enough effect; inconclusive = small, poorly fitted or top-dose-only effect; inactive = flat fitted curve, though single readings scatter.

Experiment [1] in a line: Primary redox qHTS assay for identification of artifact compounds. (AID 1845223).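 Note: 0% = DMSO and 100% = reference compound.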 The essentials:
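Redox-cycling detection via DTT (250 uM final) oxidation coupled to Amplex Red (25 uM)/HRP (250 mU/mL) in HBSS. 15 min preincubation plus 30 min after DTT, room temperature. Ex/Em 525/598 nm; 4-parameter Hill fit against DMSO and 10 uM DA3003.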
In general terms: Quantitative high-throughput screening tests each substance at several concentrations.

A short description of experiment [2]: qHTS drug screen for cell cycle checkpoint inhibitors in PARPi-resistant BRCA-mutant ovarian cancer cell lines. (AID 1963452; calls by dose curve; note: potency is the fitted concentration of half-maximal effect). The note with it: PEO1/OlaR viability, CellTiter-Glo luminescence, 96 h; for Z-AUC: stronger effect = lower value. The essentials:
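PEO1, PEO4 and PEO1/OlaR ovarian cancer cells, 600 per well, exposed 96 h at 37C to a dilution series. Viability read by CellTiter-Glo luminescence, normalized to DMSO and empty wells; activity summarized as Z-AUC.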

Where [3] appears, read: measured here: PEO1 parental Z-AUC.

For `CC(C)NC(=O)COc1cccc(-c2nc(Nc3ccc4[nH]ncc4c3)c3ccccc3n2)c1`, the Potency entry in experiment [1] was “inactive”. Further, the Potency in experiment [2] was 4.36 µM (active). Besides, the Z-AUC is -1.21 in experiment [2] (setting [3]) and -1.12 in experiment [2] (measured here: PEO4 Z-AUC).
As for `CN(C)N(C)C(=O)[C@@]1(Cc2ccccc2)CCCN(C(=O)[C@@H](Cc2c[nH]c3ccccc23)NC(=O)C(C)(C)N)C1`, the Potency entry in experiment [1] is “inactive”. Also, the Z-AUC in experiment [2] was -0.303 (inactive); in experiment [2] (setting [3]) it was -0.129; in experiment [2] (measured here: PEO4 Z-AUC), 0.0758.
On to `Cc1ccc(C(=O)Nc2ccc(CN3CCN(C)CC3)c(C(F)(F)F)c2)cc1C#Cc1cnc2[nH]ncc2c1`, for which the Potency entry in experiment [1] was “inactive”. In addition, the Z-AUC in experiment [2] is -1.39 (inactive); in experiment [2] (setting [3]), -0.429; in experiment [2] (measured here: PEO4 Z-AUC), -0.168.
Take `Cc1cccc(CC(=O)N2CCc3c2ccc(-c2cn(C)c4ncnc(N)c24)c3F)n1`: the Potency entry in experiment [1] was “inactive”. For the same molecule, the Z-AUC was -0.652 (inactive) in experiment [2], -1.04 in experiment [2] (setting [3]) and -0.572 in experiment [2] (measured here: PEO4 Z-AUC).
For `C1=C/COCc2cc(ccc2OCCN2CCCC2)Nc2nccc(n2)-c2cccc(c2)COC/1` the same measures were “inactive”, -1.05 (inactive), -1.19 and -0.941.
For `O=C1Nc2nc(-c3c(O)cccc3OCC3CC3)cc([C@@H]3CCCNC3)c2CO1` the same measures were “inactive”, 0.934 (inactive), 0.63 and 0.451.
Turning to `O=C(NCC(=O)N1CCCC1)Nc1ccc2cnccc2c1`, the Potency entry in experiment [1] is “inactive”. The Z-AUC in experiment [2] is -0.618 (inactive); in experiment [2] (setting [3]), -0.349; in experiment [2] (measured here: PEO4 Z-AUC), -1.01.
Take `Cc1[nH]c(/C=C2\C(=O)Nc3ccc(F)cc32)c(C)c1C(=O)NCCN1CCCC1`: the Potency result in experiment [1] is “inactive”. Further, the Z-AUC in experiment [2] was 0.66 (inactive); in experiment [2] (setting [3]) it was 0.734; in experiment [2] (measured here: PEO4 Z-AUC) it was 0.596.
On to `O=C(N[C@H]1CCC[C@H](CO)C1)C1CCN(c2nc3cc(Cl)c(-c4ccc(Cl)cc4)cc3o2)CC1`, for which, in experiment [1], the Potency entry was “inactive”. The Z-AUC in experiment [2] was -0.759 (inactive); in experiment [2] (setting [3]) it was 0.237; in experiment [2] (measured here: PEO4 Z-AUC), -0.768.
As for `C[C@H](CN(C)C)Oc1nc(Nc2cc3cccc(Cl)c3cn2)cnc1C#N`, in experiment [1], the Potency result is “inactive”. Also, the values for the Z-AUC in experiment [2], in experiment [2] (setting [3]) and in experiment [2] (measured here: PEO4 Z-AUC) were -0.234 (inactive), 0.15 and -0.249, respectively.
In the case of `COc1ccc2nc3n[nH]c(C)c3c(NCCOCCO)c2c1`, in experiment [1], the Potency entry was “inactive”. Moreover, the Z-AUC is -0.331 (inactive) in experiment [2], 0.387 in experiment [2] (setting [3]) and 0.00576 in experiment [2] (measured here: PEO4 Z-AUC).
As for `Cn1ncnc1[C@H]1c2n[nH]c(=O)c3cc(F)cc(c23)N[C@@H]1c1ccc(F)cc1`, the Potency entry in experiment [1] was “inactive”. In addition, the Z-AUC in experiment [2] was 0.447 (inactive); in experiment [2] (setting [3]), -1.15; in experiment [2] (measured here: PEO4 Z-AUC) it was -0.329.
Consider `O=C([C@@H](Cc1cccc(C(F)(F)F)c1)NS(=O)(=O)c1cc(F)c2c(c1)CCNC2)N1CCCC1`, for which the Potency result in experiment [1] was “inactive”. Moreover, the results for the Z-AUC in experiment [2], in experiment [2] (setting [3]) and in experiment [2] (measured here: PEO4 Z-AUC) were -0.343 (inactive), -0.218 and -0.109, respectively.
As to `COc1cc2ncnc(Nc3ccc(O)c(Br)c3)c2cc1OC`, the Potency entry in experiment [1] was “inactive”. In addition, the Z-AUC in experiment [2] was -0.393 (inactive); in experiment [2] (setting [3]), 0.024; in experiment [2] (measured here: PEO4 Z-AUC), -0.318.
For `Cc1nc2ccc(-n3ncc(C(=O)c4cc5ccccc5[nH]4)c3N)cc2[nH]1`, the Potency entry in experiment [1] was “inactive”. The values for the Z-AUC in experiment [2], in experiment [2] (setting [3]) and in experiment [2] (measured here: PEO4 Z-AUC) were -0.798 (inactive), -1.1 and -0.294, respectively.
For `O=C(O)C1=CO[C@@H](O[C@@H]2O[C@H](CO)[C@@H](O)[C@H](O)[C@H]2O)[C@@H]2C(CO)=CC[C@H]12`, the Potency result in experiment [1] was “inactive”. Besides, the Z-AUC in experiment [2] was 1.4 (inactive); in experiment [2] (setting [3]) it was 1.85; in experiment [2] (measured here: PEO4 Z-AUC), 1.61.
As to `C=CC(=O)N1CCC(Oc2cc3c(Nc4ccc(Cl)c(Cl)c4F)ncnc3cc2OC)CC1`, in experiment [1], the Potency entry was “inactive”. The Z-AUC in experiment [2] is -0.983 (inactive); in experiment [2] (setting [3]), -1.08; in experiment [2] (measured here: PEO4 Z-AUC), -0.834.
As to `Cn1ncc2cc(-c3cnc(N)c(Cl)c3N3CCC4(CCNC4=O)CC3)ccc21`, in experiment [1], the Potency result is “inactive”. In addition, the figures for the Z-AUC in experiment [2], in experiment [2] (setting [3]) and in experiment [2] (measured here: PEO4 Z-AUC) were -0.513 (inactive), -0.91 and -1.02, respectively.
`Cc1cc(N2CCOCC2)ccc1Nc1nc(NC2CCCCC2)c2[nH]cnc2n1`: in experiment [1], the Potency entry was “inactive”. Besides, the values for the Z-AUC in experiment [2], in experiment [2] (setting [3]) and in experiment [2] (measured here: PEO4 Z-AUC) were -0.0672 (inactive), -0.748 and -0.826, respectively.
In the case of `Cn1cc(-c2ccc3c(c2)CCN3C(=O)Cc2cccc(C(F)(F)F)c2)c2c(N)ncnc21`, the Potency result in experiment [1] is “inactive”. In addition, the Z-AUC is -1.17 (inactive) in experiment [2], -0.267 in experiment [2] (setting [3]) and -1.2 in experiment [2] (measured here: PEO4 Z-AUC).
Regarding `O=c1[nH]c([C@@H]2CCCN2)nc2c1oc1ccc(Cl)cc12`, the Potency entry in experiment [1] is “inactive”. The Z-AUC in experiment [2] is 0.967 (inactive); in experiment [2] (setting [3]), 1.19; in experiment [2] (measured here: PEO4 Z-AUC), 1.1.
For `COC(C)(C)CCn1nc(Nc2c(C)cccc2C)c2cnc(Nc3ccc(OCCN4CCCC4)c(F)c3)nc21` the same measures were “inactive”, -0.962 (inactive), -0.494 and 0.564.
Regarding `CC1(C)CN(C(=O)c2ccc(-c3cccc4nc(NC(=O)C5CC5)nn34)cc2)C1`, the Potency entry in experiment [1] was “inactive”. Moreover, the Z-AUC is 0.782 (inactive) in experiment [2], 0.925 in experiment [2] (setting [3]) and 1.32 in experiment [2] (measured here: PEO4 Z-AUC).
With `CCOc1cc(C(C)(C)C)ccc1C1=N[C@@](C)(c2ccc(Cl)cc2)[C@@](C)(c2ccc(Cl)cc2)N1C(=O)N1CCN(CC(=O)N2CCOCC2)CC1`, the Potency entry in experiment [1] is “inactive”. Moreover, the Z-AUC is -0.291 (inactive) in experiment [2], 0.35 in experiment [2] (setting [3]) and 0.188 in experiment [2] (measured here: PEO4 Z-AUC).
On to `CCCCOC(=O)NS(=O)(=O)c1sc(CC(C)C)cc1-c1ccc(Cn2ccnc2)cc1`, for which the Potency result in experiment [1] is “inactive”. Besides, the Z-AUC in experiment [2] is 0.282 (inactive); in experiment [2] (setting [3]) it was 0.365; in experiment [2] (measured here: PEO4 Z-AUC) it was 0.449.
For `Cn1ncc(Cl)c1-c1cc(C(=O)N[C@H](CN)Cc2cccc(F)c2)sc1Cl` the same measures were “inactive”, 0.3 (inactive), 0.0445 and 0.251.
